Screening data deposited in PubChem BioAssay by The Scripps Research Institute Molecular Screening Center.
MOR-DOR inv ag: mu-delta opioid heterodimer inverse agonism | inhibition, % at 9.3 µM | AID 504357 | P35372+P41143 | hit rate 0.21% among 340,000 | cell-based MOR-DOR heterodimer luminescence; in the data active means inhibition above about 22%, passing the limit was not always enough
Target sequence (P35372 whole entry, looked up): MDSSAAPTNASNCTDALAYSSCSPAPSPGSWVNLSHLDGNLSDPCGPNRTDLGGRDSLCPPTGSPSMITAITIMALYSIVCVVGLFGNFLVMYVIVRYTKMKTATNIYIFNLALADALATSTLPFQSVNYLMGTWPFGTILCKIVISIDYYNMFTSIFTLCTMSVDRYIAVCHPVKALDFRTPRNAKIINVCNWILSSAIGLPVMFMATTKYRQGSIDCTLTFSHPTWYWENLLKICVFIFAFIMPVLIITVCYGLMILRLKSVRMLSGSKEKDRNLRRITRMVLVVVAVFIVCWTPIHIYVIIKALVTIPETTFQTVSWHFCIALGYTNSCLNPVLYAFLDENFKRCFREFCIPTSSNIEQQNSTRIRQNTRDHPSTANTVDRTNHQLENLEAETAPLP
Target sequence (P41143 whole entry, looked up): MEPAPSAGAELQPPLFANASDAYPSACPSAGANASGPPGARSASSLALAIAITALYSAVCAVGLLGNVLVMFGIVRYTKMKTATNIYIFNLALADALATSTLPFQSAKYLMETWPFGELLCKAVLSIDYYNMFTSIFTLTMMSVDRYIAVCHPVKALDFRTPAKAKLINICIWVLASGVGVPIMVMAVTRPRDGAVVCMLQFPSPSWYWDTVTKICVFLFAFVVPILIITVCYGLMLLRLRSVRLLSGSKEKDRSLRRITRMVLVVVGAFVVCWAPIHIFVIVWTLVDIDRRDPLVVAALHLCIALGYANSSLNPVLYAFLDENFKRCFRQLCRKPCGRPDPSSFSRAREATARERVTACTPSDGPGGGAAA
HTR5A inv ctr: inverse agonist of human HTR5A in OPRM1-OPRD1 counter-screen; P47898; HTR5A cell line, luminescence, inverse agonism; inhibition, % at 9.3 µM; hit rate 0.083% among 340,000; AID 504634; in the data active means inhibition mostly above about 23%, no sharp cut-off; inactive means mostly below about 18%
MOR-DOR ag: agonists of human mu-delta opioid receptor heterodimerization | P35372+P41143 | cells, OPRM1-OPRD1 heterodimerization, luminescence | activation, % at 9.3 µM | hit rate 0.3% among 340,000 | AID 504326; in the data active means activation above about 18%
HTR5A ag ctr: HTR5A agonism, opioid heterodimer counter-screen; P47898; HTR5A agonist assay, luminescence, cell-based; activation, % at 9.3 µM; hit rate 0.61% among 340,000; in the data active means activation mostly above about 9.5%, no sharp cut-off; inactive means mostly below about 7.6%
A number is an active result; – = inactive. An excerpt weighted towards active compounds, which were near 1.1% of everything screened.

SMILES	MOR-DOR inv ag	HTR5A inv ctr	MOR-DOR ag	HTR5A ag ctr
Cc1cc(-c2ccccc2)nc(N/N=C/c2ccc(O)cc2)n1	–	–	–	–
O=C(Nc1ccc(Cl)c(Cl)c1)C1CCN(C(=O)c2ccco2)CC1	–	–	–	–
O=C(Oc1ccc(Cl)c2cccnc12)c1cccnc1	–	–	–	–
COc1ccccc1CCNC(=O)c1cccc(S(=O)(=O)N2CCc3ccccc3C2)c1	–	–	–	–
CS(=O)(=O)Nc1cccc(C(=O)CC2(O)C(=O)Nc3ccccc32)c1 (centres undefined)	–	–	–	–
COc1ccc(NC(=O)CC2C(=O)N(c3ccc(F)cc3)C(=S)N2NC(=O)c2ccc(Cl)cc2)cc1 (centres undefined)	–	–	–	12
Cc1cccc(NC(=O)CN2CCOCC2)c1C	–	–	–	9.8
CCOC(=O)/C=C1\SCC(=O)N1CC(=O)Nc1ccc(OC)c(OC)c1	–	–	–	–
CC(C)C(=O)NCCc1c[nH]c2ccccc12	–	–	–	–
CCCOc1ccc(/C=C/C(=O)NC2CCCCC2)cc1	–	–	–	–
CCC1(CC)NC(=O)N(CC(=O)OCC(=O)Nc2ncc(Cl)cc2Cl)C1=O	–	–	–	–
COc1ccc(N(C(=O)c2ccco2)C(C(=O)NC2CCCCC2)c2cccs2)cc1OC (centres undefined)	–	–	–	–
COc1ccccc1N/C=C(\C#N)c1nc2ccccc2[nH]1	–	–	–	13
CSc1ccc(/C=C2\C(=N)N3N=C(CC(=O)N4CCOCC4)SC3=NC2=O)cc1	–	–	–	12
COc1ccc2sc(N(CCCN(C)C)C(=O)c3ccc(S(=O)(=O)N4CCc5ccccc5C4)cc3)nc2c1	–	–	23	14
Cn1c(=O)c2c(nc(Sc3ncnn3CC(=O)N3CCOCC3)n2C)n(C)c1=O	–	–	–	–
S=C(NCc1ccncc1)Nc1cccc(Cl)c1	–	–	–	–
COc1cc(/C=N/Nc2ccccc2[N+](=O)[O-])cc(OC)c1O	–	–	–	–
O=C(CCCCCn1c(=S)[nH]c2ccc(N3CCOCC3)cc2c1=O)NCc1ccc2c(c1)OCO2	–	–	–	12
CCC(=O)c1ccc(OCC(O)CNC(C)c2ccccc2)cc1 (centres undefined)	–	–	–	–
Brc1ccc(NCc2cccc3ccccc23)nc1	–	–	–	–
CC1CCCN(CCCNC(=O)c2cc3c(s2)-c2ccccc2OC3)C1 (centres undefined)	–	–	–	11.4
CC(=O)Nc1ccc(Nc2nc3ccccc3nc2NS(=O)(=O)c2ccccc2)cc1	–	–	–	12.0
Cc1ccc(S(=O)(=O)Nc2c(NC3CCCCC3)c3ccccc3oc2=O)cc1	–	–	–	13
CCOC(=O)/C=C1/SCC(=O)N1CC(=O)NC12CC3CC(CC(C3)C1)C2	–	–	–	10
SMILES	MOR-DOR inv ag	HTR5A inv ctr	MOR-DOR ag	HTR5A ag ctr
CC(C)NOC(=O)c1ccc(Cl)cc1	–	–	–	–
CCOc1cccc2sc(N(CCN(C)C)C(=O)/C=C/c3cccs3)nc12	–	–	–	13.1
CCOc1ccc(NC(=S)N2CCN(S(C)(=O)=O)CC2)cc1	–	–	–	–
Cc1cc(C)cc(N(CCC#N)C(=O)CSC2=Nc3ccccc3C3CC=NN23)c1 (centres undefined)	–	–	–	12
Cc1ccc(S(=O)(=O)Nc2cccc3ncccc23)s1	44	–	–	–
O=C(CNC(=O)c1ccccc1F)OC1CCOC1=O (centres undefined)	–	–	–	–
Cc1nn(C(C)C(=O)N/N=C/c2ccc(N(C)C)cc2)c(C)c1[N+](=O)[O-] (centres undefined)	–	–	–	–
O=C(COc1cccc(Br)c1)Nc1ccc(Cl)c(S(=O)(=O)N2CCOCC2)c1	–	–	–	9.3
CC(C)(C)c1ccc(C(=O)Nc2ccc(NC(=O)C(=O)O)cc2)o1	–	–	–	–
Cc1cc(C(=O)c2ccccc2)cc(C)c1O	–	–	–	–
COc1cc2c(cc1NC(=O)C(C)N1CCN(S(=O)(=O)c3ccc(C)c(C)c3)CC1)oc1ccccc12 (centres undefined)	–	–	–	–
O=C(NCC1COc2ccccc2O1)c1cn(Cc2ccc(F)cc2)nn1 (centres undefined)	–	–	–	12.9
Clc1ccccc1CSc1cc2c(nn1)-c1ccccc1CC2	–	–	–	–
O=C1OCCN1C(=O)[C@H]1[C@H](c2ccc(Cl)cc2)C(c2ccccc2)=NN1c1ccccc1	–	–	–	5.5
Nc1c(N(CCCO)C(=O)CCCN2C(=O)c3cccc4cccc(c34)C2=O)c(=O)[nH]c(=O)n1Cc1ccccc1	–	–	–	–
CN(C(=O)c1cccc(NC(=O)Cc2cccc(NC(=O)C3CCN(C(=O)c4ccccc4)CC3)c2)c1)C1CC1	–	–	–	9.1
Cc1cc(C)c(S(=O)(=O)N2CCOC2CNC(=O)C(=O)NCCCn2ccnc2)c(C)c1 (centres undefined)	–	–	–	–
CC(C)(C)c1ccc(S(=O)(=O)NNC(=O)c2cc3ccccc3[nH]2)cc1	–	–	–	12.8
CCOC(=O)c1nnn(-c2nonc2N)c1COc1ccccc1	–	–	–	11.0
Cn1ncc2c(O/N=C(\N)c3ccc(C(C)(C)C)cc3)ncnc21	–	–	182	68
O=C(c1ccccc1Cl)N1CCC(N2CCC(C(=O)N3CCCC3)CC2)CC1	–	–	–	12.6
COc1ccc(S(=O)(=O)Cc2ccc(C(=O)N3CC(C)CC(C)C3)o2)cc1 (centres undefined)	–	–	–	13.2
CCCCNC(=S)NNC(=O)CCn1nc(C)c(Br)c1C	76.2	49.5	–	–
N#CC(C#N)=C1C=CC=CN1/C(=C\c1ccco1)C(=O)c1ccc(-c2ccccc2)cc1	–	–	–	–
Cc1nn(-c2ccccc2)c(C)c1NC(=O)COC(=O)Cc1ccccc1F	–	–	–	12.1
SMILES	MOR-DOR inv ag	HTR5A inv ctr	MOR-DOR ag	HTR5A ag ctr
COc1cc(C2CC(=O)Oc3cc(C)cc(C)c32)cc(OC)c1OC (centres undefined)	–	–	–	–
CC(=O)NC1CC2CCCC(C1)N2Cc1ccc(C)cc1 (centres undefined)	–	–	–	14
CC1=Nc2cc(C(=O)NCCCN3CCOCC3)ccc2Sc2c(C)ccc(C)c21	–	–	–	10.0
CCCS(=O)(=O)N1CCCC(C(=O)NCCCN2CCN(c3ccc(F)cc3)CC2)C1 (centres undefined)	–	–	–	10.8
C(=C1c2ccccc2-c2ccccc21)c1ccncc1	–	–	–	8.9
CC(C)CNC(=O)COC(=O)c1c2c(nc3ccccc13)/C(=C\c1cccs1)CC2	–	–	20.7	–
O=C(Nc1ccccc1F)c1ccc(CNS(=O)(=O)c2cccc(C(F)(F)F)c2)cc1	–	–	–	12
c1ccc(C(c2c[nH]c3ccccc23)c2c[nH]c3ccccc23)nc1	–	–	–	32
O=S(=O)(Nc1cc(Cl)ccc1-n1cncn1)c1cc(Br)ccc1Br	–	–	–	–
CCN(CC)CCn1c(SCC(=O)Nc2ccc3c(c2)CCC3)nc2ccccc2c1=O	–	–	–	12
COc1ccc(NC(=O)CCC(=O)Nc2nnc(C(C)C)s2)cc1Cl	–	–	–	12
CCOC(=O)C1CCCN(c2c(C(=O)c3ccccc3)cnc3ccc(OC)cc23)C1 (centres undefined)	36	30	–	–
CC1CCN(S(=O)(=O)c2ccc(NC(=O)Cn3nnc(-c4ccccc4)n3)cc2)CC1	–	–	31.5	16.4
